# Measured values as given in PubChem BioAssay.
# Activity calls are given as the source filed them.
# Columns and labels:
# [1] = system: PRMT1 (protein arginine N-methyltransferase 1); experiment: small molecules binding arginine methyltransferase PRMT1 – biochemical, small-molecule microarray, 635 nm fluorescence, primary screen (AID 1088); details: higher = more signal;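 note: binding of Prmt1 protein to compounds spotted on small-molecule microarray slides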
# [2] = growth effects on S. cerevisiae YJM789 – YJM789 clinical isolate, OD600, 24 h, basal, primary screen (AID 1089); details: higher = more signal, called active from +8 up or from −8 down;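 note: growth of clinical yeast isolate S. cerevisiae YJM 789 seeded 1000 cells per well; test concentration not given here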
# [3] = S. pombe growth modifiers, basal conditions – strain 972, OD600, 24 h, no modulator, primary screen (AID 1090);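 note: basal condition with compound alone and no growth modifier present; test concentration not given here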; details: S. pombe 972 growth, higher = more signal, called active from +8 up or from −8 down
# [4] = budding yeast growth modifiers under rapamycin – strain BY4716, OD600, 96 h, primary screen (AID 1091); note: test concentration not given here; details: S. cerevisiae BY4716 + rapamycin, higher = more signal, called active from +8 up or from −8 down
# [5] = target: Torsin-1A-interacting protein 2 (Homo sapiens) (UniProt Q8NFQ8); experiment: small molecules binding lysate-expressed LULL1 – cell lysate, human LULL1 lysate, 635/667 nm fluorescence, primary screen (AID 1092); details: small-molecule microarray, hLULL1 lysate binding, 635 nm fluorescence; higher = more signal;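 note: probe is lysate of COS7 cells overexpressing human LULL1; score merges per-feature 667 nm fluorescence with signal-to-noise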
# Torsin-1A-interacting protein 2 (Homo sapiens), sequence (Q8NFQ8 whole entry, looked up): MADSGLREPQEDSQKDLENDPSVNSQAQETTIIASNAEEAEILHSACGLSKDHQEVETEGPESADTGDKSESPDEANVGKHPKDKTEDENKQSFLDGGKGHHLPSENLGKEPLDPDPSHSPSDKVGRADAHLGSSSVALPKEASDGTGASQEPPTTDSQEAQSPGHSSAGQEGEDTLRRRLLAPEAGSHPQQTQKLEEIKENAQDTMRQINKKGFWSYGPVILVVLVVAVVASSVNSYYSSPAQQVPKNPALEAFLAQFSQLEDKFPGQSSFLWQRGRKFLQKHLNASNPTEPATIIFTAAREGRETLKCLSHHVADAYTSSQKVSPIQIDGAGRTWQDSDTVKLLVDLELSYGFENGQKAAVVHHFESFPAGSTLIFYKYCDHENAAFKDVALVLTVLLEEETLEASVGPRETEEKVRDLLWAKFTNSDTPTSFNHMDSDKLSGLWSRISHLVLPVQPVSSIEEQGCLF
# [6] = optical density change of DRC41 E. coli – strain DRC41, OD650, 24 h, E. coli filamentation project, primary screen (AID 1093);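 note: MC1000 strain lacking acrAB efflux and sulA so SOS filamentation is blocked; test concentration not given here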; details: E. coli DRC41 growth, higher = more signal, called active from +8 up or from −8 down
# [7] = probe aLefty2 binding to arrayed compounds – biochemical, biotinylated probe, 635/667 nm fluorescence, primary screen (AID 1094); details: small-molecule microarray, higher = more signal;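 note: score merges spot fluorescence near 667 nm with spot signal-to-noise ratio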
# [8] = system: Noggin (protein binding on small-molecule microarray); experiment: small molecules binding Noggin protein – biochemical, 635/667 nm fluorescence, primary screen (AID 1095); details: 635 nm fluorescence, higher = more signal;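 note: score merges 667 nm feature fluorescence with signal to noise over triplicate slides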
# [9] = target: Neurogenic locus notch homolog protein 3 (Homo sapiens) (UniProt Q9UM47); experiment: small molecules binding NOTCH3 protein – biochemical, 635/667 nm fluorescence, primary screen (AID 1096); details: small-molecule microarray, 635 nm fluorescence, higher = more signal
# Neurogenic locus notch homolog protein 3 (Homo sapiens), sequence (Q9UM47 whole entry, looked up): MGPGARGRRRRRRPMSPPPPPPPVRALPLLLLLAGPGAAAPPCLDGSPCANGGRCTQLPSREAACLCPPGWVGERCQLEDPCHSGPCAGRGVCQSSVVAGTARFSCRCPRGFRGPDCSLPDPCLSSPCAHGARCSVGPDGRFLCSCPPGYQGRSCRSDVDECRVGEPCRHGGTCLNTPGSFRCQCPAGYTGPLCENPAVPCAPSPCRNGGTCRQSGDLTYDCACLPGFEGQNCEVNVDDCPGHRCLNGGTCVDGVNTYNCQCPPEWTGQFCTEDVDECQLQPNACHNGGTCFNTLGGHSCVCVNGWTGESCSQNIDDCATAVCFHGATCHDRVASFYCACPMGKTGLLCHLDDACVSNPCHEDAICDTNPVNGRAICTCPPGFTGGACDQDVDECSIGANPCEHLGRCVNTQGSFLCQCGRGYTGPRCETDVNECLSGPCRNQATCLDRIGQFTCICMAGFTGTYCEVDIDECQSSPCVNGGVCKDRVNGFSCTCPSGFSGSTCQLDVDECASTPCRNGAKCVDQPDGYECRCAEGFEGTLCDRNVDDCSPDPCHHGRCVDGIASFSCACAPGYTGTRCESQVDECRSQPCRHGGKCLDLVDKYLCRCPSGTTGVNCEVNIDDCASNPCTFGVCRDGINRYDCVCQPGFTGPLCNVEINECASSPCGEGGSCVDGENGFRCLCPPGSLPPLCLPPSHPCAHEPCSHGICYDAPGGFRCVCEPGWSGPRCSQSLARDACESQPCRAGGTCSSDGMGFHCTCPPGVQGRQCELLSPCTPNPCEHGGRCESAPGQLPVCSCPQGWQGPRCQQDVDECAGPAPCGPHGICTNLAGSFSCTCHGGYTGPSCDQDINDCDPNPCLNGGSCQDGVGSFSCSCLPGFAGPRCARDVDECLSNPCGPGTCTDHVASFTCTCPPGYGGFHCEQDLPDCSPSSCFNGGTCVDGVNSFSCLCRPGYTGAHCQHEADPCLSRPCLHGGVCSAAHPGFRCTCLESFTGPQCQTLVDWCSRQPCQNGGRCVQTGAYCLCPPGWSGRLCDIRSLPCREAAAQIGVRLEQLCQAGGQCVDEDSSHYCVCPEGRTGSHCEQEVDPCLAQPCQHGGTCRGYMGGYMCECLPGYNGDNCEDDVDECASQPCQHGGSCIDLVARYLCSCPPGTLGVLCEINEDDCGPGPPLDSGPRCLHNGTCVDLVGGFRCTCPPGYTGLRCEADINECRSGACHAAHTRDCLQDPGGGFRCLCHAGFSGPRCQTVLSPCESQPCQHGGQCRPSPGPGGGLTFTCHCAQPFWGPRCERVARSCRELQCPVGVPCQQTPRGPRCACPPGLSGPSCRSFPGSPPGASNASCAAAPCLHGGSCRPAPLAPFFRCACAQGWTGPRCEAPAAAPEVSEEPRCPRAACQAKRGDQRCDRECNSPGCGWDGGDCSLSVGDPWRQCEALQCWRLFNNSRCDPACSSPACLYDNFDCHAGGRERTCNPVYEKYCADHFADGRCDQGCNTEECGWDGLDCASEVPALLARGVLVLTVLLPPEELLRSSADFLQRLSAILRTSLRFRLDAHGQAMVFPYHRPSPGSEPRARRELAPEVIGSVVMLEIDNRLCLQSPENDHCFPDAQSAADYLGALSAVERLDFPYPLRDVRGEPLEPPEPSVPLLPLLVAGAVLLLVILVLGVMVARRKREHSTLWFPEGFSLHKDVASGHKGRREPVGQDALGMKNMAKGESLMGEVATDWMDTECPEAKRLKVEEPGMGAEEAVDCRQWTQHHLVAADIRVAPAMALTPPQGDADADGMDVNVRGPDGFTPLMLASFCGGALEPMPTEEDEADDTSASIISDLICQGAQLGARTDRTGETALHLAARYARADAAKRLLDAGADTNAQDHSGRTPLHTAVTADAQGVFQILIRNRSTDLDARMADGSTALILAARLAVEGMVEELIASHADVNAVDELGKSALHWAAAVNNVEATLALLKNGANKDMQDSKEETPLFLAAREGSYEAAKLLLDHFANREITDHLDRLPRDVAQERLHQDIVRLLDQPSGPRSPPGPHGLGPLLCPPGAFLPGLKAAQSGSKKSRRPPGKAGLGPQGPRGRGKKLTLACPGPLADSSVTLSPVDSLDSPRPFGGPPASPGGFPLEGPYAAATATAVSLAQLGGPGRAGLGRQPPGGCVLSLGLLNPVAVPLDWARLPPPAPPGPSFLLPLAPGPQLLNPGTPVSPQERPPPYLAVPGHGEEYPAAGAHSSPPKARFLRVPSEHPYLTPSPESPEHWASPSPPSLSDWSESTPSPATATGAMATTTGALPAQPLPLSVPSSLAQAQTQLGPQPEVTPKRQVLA
# [10] = probe aEGFR binding to arrayed compounds – biochemical, biotinylated probe, 635/667 nm fluorescence, primary screen (AID 1097); details: small-molecule microarray, higher = more signal;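 note: probe is a biotinylated anti-EGFR antibody binding compounds printed on slides; score combines fluorescence near 667 nm and signal to noise of each spot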
# [11] = system: Plasmodium falciparum Sir2 (PF13_0152, Sir2A); experiment: Plasmodium falciparum Sir2A binding compounds – biochemical, small-molecule microarray, 635 nm fluorescence, primary screen (AID 1098); details: fluorescence 635 nm, higher = more signal;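 note: score merges spot fluorescence intensity with its signal-to-noise ratio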
# [12] = probe aDKK1 binding to arrayed compounds – biochemical, biotinylated probe, 635/667 nm fluorescence, primary screen (AID 1099); details: small-molecule microarray, higher = more signal;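 note: score merges 667nm spot fluorescence with signal to noise across triplicate slides; reference of the scale not given here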
# [13] = probe aCHRDL2 binding to arrayed compounds – biochemical, biotinylated probe, 635/667 nm fluorescence, primary screen (AID 1100); details: small-molecule microarray, higher = more signal
# [14] = change in splice reporter luminescence, either direction, cell-based, HEK293, spliceosome inhibition project, primary screen (AID 1101); details: HEK293 splicing luciferase reporter, 24 h, higher = more signal, called active from +8 up or from −8 down;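 note: HEK293 cells carrying a splicing-competent luciferase reporter gene; test concentration not given here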
# [15] = target: Fibroblast growth factor 10 (Homo sapiens) (UniProt O15520); experiment: compounds binding fibroblast growth factor 10 – biochemical, small-molecule microarray, 635 nm fluorescence, primary screen (AID 1102); details: FGF10 binding, fluorescence 635 nm, higher = more signal
# Fibroblast growth factor 10 (Homo sapiens), sequence (O15520 whole entry, looked up): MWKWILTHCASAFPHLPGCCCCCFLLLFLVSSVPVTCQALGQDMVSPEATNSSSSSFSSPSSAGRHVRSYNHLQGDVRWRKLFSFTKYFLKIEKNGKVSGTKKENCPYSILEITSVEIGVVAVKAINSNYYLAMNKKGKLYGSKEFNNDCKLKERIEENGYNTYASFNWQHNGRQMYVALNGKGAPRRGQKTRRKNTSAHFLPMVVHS
# [16] = system: glycogen synthase kinase-3 (GSK3A per assay name; protocol says GSK3B); experiment: compounds binding glycogen synthase kinase-3 – biochemical, small-molecule microarray, 635 nm fluorescence, GSK3A, primary screen (AID 1103); details: fluorescence 635 nm, higher = more signal; note: the record names both GSK3A and GSK3B
# [17] = target: Epidermal growth factor receptor (Homo sapiens) (UniProt P00533); experiment: compounds binding epidermal growth factor receptor – biochemical, small-molecule microarray, 635 nm fluorescence, primary screen (AID 1104); details: EGFR binding, higher = more signal;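 note: score merges 667 nm emission intensity with spot signal to noise over triplicate slides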
# Epidermal growth factor receptor (Homo sapiens), sequence (P00533 whole entry, looked up): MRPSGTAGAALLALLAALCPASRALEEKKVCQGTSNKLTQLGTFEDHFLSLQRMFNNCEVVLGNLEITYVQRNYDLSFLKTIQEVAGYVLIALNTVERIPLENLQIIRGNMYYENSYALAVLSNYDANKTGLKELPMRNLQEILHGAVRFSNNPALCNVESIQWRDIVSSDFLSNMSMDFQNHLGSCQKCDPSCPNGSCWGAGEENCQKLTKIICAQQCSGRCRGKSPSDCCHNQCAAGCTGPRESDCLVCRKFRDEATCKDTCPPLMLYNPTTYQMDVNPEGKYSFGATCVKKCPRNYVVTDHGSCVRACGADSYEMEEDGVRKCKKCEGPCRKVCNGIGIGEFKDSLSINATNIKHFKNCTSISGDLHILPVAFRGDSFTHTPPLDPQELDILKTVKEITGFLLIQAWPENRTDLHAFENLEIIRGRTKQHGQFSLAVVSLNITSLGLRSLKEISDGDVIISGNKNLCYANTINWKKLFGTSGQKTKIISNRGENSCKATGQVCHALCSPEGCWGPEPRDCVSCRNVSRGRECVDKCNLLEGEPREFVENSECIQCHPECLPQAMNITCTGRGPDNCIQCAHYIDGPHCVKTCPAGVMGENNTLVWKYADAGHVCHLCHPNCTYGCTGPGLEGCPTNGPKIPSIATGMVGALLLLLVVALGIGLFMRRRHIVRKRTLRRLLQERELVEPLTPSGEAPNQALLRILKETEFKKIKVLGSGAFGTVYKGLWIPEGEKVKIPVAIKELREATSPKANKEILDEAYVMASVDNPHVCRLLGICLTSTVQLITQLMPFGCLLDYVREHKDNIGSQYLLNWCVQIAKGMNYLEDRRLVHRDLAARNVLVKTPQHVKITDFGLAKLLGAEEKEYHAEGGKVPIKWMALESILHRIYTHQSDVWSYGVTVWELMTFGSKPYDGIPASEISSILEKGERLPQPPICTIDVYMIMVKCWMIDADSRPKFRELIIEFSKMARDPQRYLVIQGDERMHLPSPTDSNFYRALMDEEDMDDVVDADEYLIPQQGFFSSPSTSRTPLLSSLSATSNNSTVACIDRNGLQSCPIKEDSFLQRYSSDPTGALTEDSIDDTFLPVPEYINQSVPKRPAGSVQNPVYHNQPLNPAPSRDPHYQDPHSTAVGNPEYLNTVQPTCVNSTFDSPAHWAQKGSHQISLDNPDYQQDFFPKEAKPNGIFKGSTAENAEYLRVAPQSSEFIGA
# [18] = target: Follistatin-related protein 3 (Homo sapiens) (UniProt O95633); experiment: compounds binding follistatin-related protein 3 – biochemical, small-molecule microarray, 635 nm fluorescence, primary screen (AID 1105); details: FSTL3 binding, higher = more signal;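 note: score merges emission near 667 nm and signal to noise per printed spot across three slides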
# Follistatin-related protein 3 (Homo sapiens), sequence (O95633 whole entry, looked up): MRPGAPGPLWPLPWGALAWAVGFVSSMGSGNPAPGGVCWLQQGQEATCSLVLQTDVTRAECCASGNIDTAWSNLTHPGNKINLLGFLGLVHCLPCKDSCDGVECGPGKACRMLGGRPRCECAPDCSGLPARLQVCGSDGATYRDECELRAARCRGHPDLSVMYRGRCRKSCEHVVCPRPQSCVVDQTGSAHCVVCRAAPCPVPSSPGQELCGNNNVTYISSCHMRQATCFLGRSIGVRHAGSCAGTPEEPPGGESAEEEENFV
# [19] = target: Dickkopf-related protein 1 (Homo sapiens) (UniProt O94907); experiment: small molecules binding DKK1 protein – biochemical, small-molecule microarray, 635 nm fluorescence scan, primary screen (AID 1106); details: higher = more signal;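 note: score merges emission near 667 nm with signal to noise over three replicate slides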
# Dickkopf-related protein 1 (Homo sapiens), sequence (O94907 whole entry, looked up): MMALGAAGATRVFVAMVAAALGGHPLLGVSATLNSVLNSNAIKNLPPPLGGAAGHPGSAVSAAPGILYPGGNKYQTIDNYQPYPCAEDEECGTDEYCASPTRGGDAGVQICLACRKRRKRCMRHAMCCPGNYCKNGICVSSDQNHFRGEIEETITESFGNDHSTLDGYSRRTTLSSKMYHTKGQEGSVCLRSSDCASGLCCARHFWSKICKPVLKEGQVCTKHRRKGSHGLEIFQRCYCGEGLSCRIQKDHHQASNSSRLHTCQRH
# [20] = system: Inhibin beta A chain (activin A); experiment: small molecules binding activin A – biochemical, small-molecule microarray, 635 nm fluorescence scan, primary screen (AID 1107); details: INHBA, higher = more signal;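 note: mouse activin A protein probed at 4.33 µg/mL on printed slides; score merges bound-protein fluorescence near 667 nm with spot signal-to-noise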
Structure (SMILES),composite z-score [1],z-score [2],z-score [3],z-score [4],composite z-score [5],z-score [6],composite z-score [7],composite z-score [8],composite z-score [9],composite z-score [10],composite z-score [11],composite z-score [12],composite z-score [13],z-score [14],composite z-score [15],composite z-score [16],composite z-score [17],composite z-score [18],composite z-score [19],composite z-score [20]
CC(C)(C)OC(=O)CC[C@]1(C(=O)O)COC(c2ccc(OCCCO)cc2)=N1,-1.22,0.923 (inactive),0.179 (inactive),0.197 (inactive),1.29,-0.079 (inactive),0.12,-1.09,-0.463,-0.0575,0.337,0.768,0.553,0.14 (inactive),-0.577,-0.69,-0.609,-1.2,-1.51,0.469
O=C1C2C=CC(C(O)c3ccccn3)N(Nc3ccccc3)C2C(=O)N1c1ccccc1 (stereo not given),0.207,0.756 (inactive),1.41 (inactive),0.391 (inactive),2.24,-0.917 (inactive),-0.0991,-0.292,-0.254,-0.108,0.687,0.264,0.5,0.383 (inactive),-0.191,-0.326,-0.441,-0.656,-0.341,0.826
CN(C)CCCN1C(=O)[C@@]2(Cc3ccccc31)c1ccccc1C(=O)N(Cc1ccccc1)[C@H]2c1ccc(CO)cc1,1.12,-0.0782 (inactive),-1.35 (inactive),-1.85 (inactive),-0.42,-1.42 (inactive),-0.171,0.542,0.204,-0.184,0.74,-0.152,0.113,-0.773 (inactive),-0.622,0.54,-0.306,0.408,0.0366,0.799
[N-]=[N+]=NCc1ccccc1C[C@@]1(C(=O)NCCN2CCOCC2)N=C(c2ccc(OCCCO)cc2)O[C@@H]1c1ccccc1CN=[N+]=[N-],1.56,-0.0759 (inactive),-0.67 (inactive),2.01 (inactive),2.84,1.24 (inactive),0.146,1.11,1.08,0.177,0.668,0.914,0.491,0.139 (inactive),1.15,0.602,0.244,1.29,0.855,0.817
C[C@@H]1ON(c2ccccc2)[C@H](c2ccccc2)[C@H]1C(=O)N1C(=O)OC[C@H]1Cc1ccccc1,1.3,0.713 (inactive),-0.451 (inactive),0.125 (inactive),0.786,0.547 (inactive),-0.166,0.405,0.826,-0.0549,0.342,-0.327,-0.503,-0.34 (inactive),0.423,0.149,0.569,0.697,0.471,0.106
CC(C)N1CC=CC23O[C@@H]4C=CCOC(=O)[C@@H]4[C@H]2C(=O)N(CCCCCCO)[C@@H]3C1=O (stereo not given in full),0.0483,-0.976 (inactive),-0.174 (inactive),-1.41 (inactive),3.29,0.76 (inactive),-0.315,-0.627,-0.478,-0.2,1.99,-0.284,0.143,-0.594 (inactive),0.636,-0.826,-0.997,-0.483,-0.959,0.741
CCOC(=O)C1=CCC(c2cccc(Cl)c2)O1 (stereo not given),0.487,-2.79 (inactive),-0.615 (inactive),3.33 (inactive),0.744,0.558 (inactive),-0.0831,-0.0785,0.186,-0.0953,0.355,0.14,-0.0411,-1.29 (inactive),0.235,0.0617,-0.62,-0.275,-0.504,0.154
COc1ccccc1CN1C(=O)c2ccccc2[C@@H](C(=O)NCC(C)C)[C@@H]1c1ccc(CO)cc1,-0.106,0.444 (inactive),-0.288 (inactive),0.125 (inactive),2.18,0.0616 (inactive),-0.0042,-0.081,-0.222,-0.0398,1.05,0.543,0.705,-0.8 (inactive),0.773,-0.0674,-0.318,0.0144,0.213,0.002
CC(C)c1ccc(NN2C(C(O)c3ccccn3)C=CC3C(=O)N(c4ccccc4)C(=O)C32)cc1 (stereo not given),1.5,0.485 (inactive),-0.951 (inactive),-0.252 (inactive),3.7,-0.405 (inactive),0.0038,1.7,1.05,0.154,1.52,0.753,0.105,-0.684 (inactive),1.53,1.31,0.69,1.33,0.454,-0.75
C=C[C@H](C)[C@H](OC(=O)Nc1ccc(SC)cc1)c1ccc(O)c2ccccc12,0.214,-21.7 (active),-20.8 (active),-2.22 (inactive),0.803,0.949 (inactive),-0.125,0.174,-0.673,-0.305,0.454,-0.579,-0.121,-2.12 (inactive),0.0716,-0.266,-0.0236,0.284,0.159,0.289
CC(C)N1C(=O)c2ccccc2[C@](C)(C(=O)O)[C@@H]1c1ccc(CO)cc1,-0.0681,-0.0219 (inactive),-0.751 (inactive),-1.16 (inactive),1.32,-0.156 (inactive),-0.0395,-0.615,-0.356,-0.256,0.738,0.326,0.855,0.591 (inactive),-0.756,-1.23,-1.35,-0.638,-1.06,0.532
NC(=O)NCC#Cc1ccc2c(c1)[C@]1(C(=O)N2)[C@H](c2ccc(OCCO)cc2)N2[C@H](c3ccccc3)[C@H](c3ccccc3)OC(=O)[C@H]2[C@@H]1C(=O)N1CCN(c2ncccn2)CC1,1.34,1.77 (inactive),0.494 (inactive),4.43 (inactive),1.6,1.31 (inactive),-0.0933,1.63,0.772,-0.15,0.664,-0.356,-0.417,-0.115 (inactive),0.621,0.0283,0.231,0.232,0.209,1.29
